# Reference: PubChem BioAssay (NCI)
# Compounds without any hit were thinned out: in the full panel of roughly 79,000, 15% have a hit. Unmarked numbers belong to inactive results. Activity calls are given as the source filed them. No stated cut-off is given here; in the data, active means growth inhibition above about 70%; inactive means the rest.
# Key:
# [1] = NCI Yeast Anticancer Drug Screen. Data for the rad52 strain (AID 147);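 further: 0% = growth of vehicle-treated control cultures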; details: S. cerevisiae rad52 mutant growth inhibition, hits give high values
# Procedure, shortened: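 Here a repair-compromised yeast strain receives each compound; its growth is then quantified and normalised to vehicle-only controls.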
# [2] = NCI Yeast Anticancer Drug Screen. Data for the wt1 strain (AID 149);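 further: 0% = growth of vehicle-treated wt1 cultures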; details: S. cerevisiae wt1 strain (SPY 50644) growth inhibition, hits give high values
# Procedure, shortened: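 Compounds are added to wt1 yeast cultures. Growth is then measured. Inhibition is expressed relative to vehicle-treated controls.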
# [3] = NCI Yeast Anticancer Drug Screen. Data for the rad50EPP+ strain (AID 151);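 further: 0% = growth of vehicle-treated control cultures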; details: S. cerevisiae rad50 mutant strain, hits give high values
# Procedure, shortened: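 Read-out is yeast growth inhibition relative to vehicle; cells used were the rad50EPP+ strain.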
# [4] = NCI Yeast Anticancer Drug Screen. Data for the mgt1 strain (AID 153); details: S. cerevisiae mgt1 mutant growth inhibition, hits give high values
# Procedure, shortened: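 Measured: inhibition of mgt1 yeast growth by compound, normalized to vehicle-treated cultures.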
# [5] = NCI Yeast Anticancer Drug Screen. Data for the rad50 strain (AID 155);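 further: 0% = growth of vehicle-only cultures of the same strain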; details: S. cerevisiae rad50 strain growth inhibition, hits give high values
# Procedure, shortened: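 Inhibition values express reduced yeast growth in compound-treated cultures relative to vehicle-treated controls.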
# [6] = NCI Yeast Anticancer Drug Screen. Data for the mec2-1 strain (AID 157); details: S. cerevisiae mec2-1 strain, hits give high values
# Procedure, shortened: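 Using mec2-1 yeast: add compound, measure growth, express inhibition versus vehicle-treated cultures.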
# [7] = NCI Yeast Anticancer Drug Screen. Data for the rad14 strain (AID 159);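 further: 0% = growth of vehicle-treated control cultures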; details: S. cerevisiae rad14 strain growth inhibition, hits give high values
# Procedure, shortened: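 A mutant yeast strain defective in DNA damage repair is treated with compound; inhibition of its growth is scored against untreated, vehicle-exposed cultures.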
# [8] = NCI Yeast Anticancer Drug Screen. Data for the sgs1 mgt1 strain (AID 161);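 further: 0% = growth of cultures given vehicle only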; details: S. cerevisiae sgs1 mgt1 strain, hits give high values
# Procedure, shortened: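 This yeast growth screen uses a strain with defined DNA-repair lesions; compound-treated growth is compared with vehicle-treated growth.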
# [9] = NCI Yeast Anticancer Drug Screen. Data for the CLN2oe strain (AID 163);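 further: 0% = growth of vehicle-only control cultures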; details: S. cerevisiae CLN2oe strain, hits give high values
# Procedure, shortened: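 Whole-cell yeast growth assay. A strain engineered for altered cell-cycle control received compound, and inhibition relative to vehicle-treated cultures was recorded.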
# [10] = NCI Yeast Anticancer Drug Screen. Data for the cln2 rad14 strain (AID 165);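 further: 0% = growth equal to vehicle treated cultures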; details: S. cerevisiae cln2 rad14 strain, hits give high values
# Procedure, shortened: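 Yeast strain cln2 rad14, bearing defects in cell cycle control and DNA repair, serves as the test system; values reflect growth inhibition compared with vehicle.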
# [11] = NCI Yeast Anticancer Drug Screen. Data for the bub3 strain (AID 167); details: S. cerevisiae bub3 mutant strain, hits give high values
# Procedure, shortened: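 Steps: expose the mutant yeast strain to compound; grow alongside vehicle-treated cultures; measure growth; express inhibition against the vehicle cultures.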
# [12] = NCI Yeast Anticancer Drug Screen. Data for the wt2 strain (AID 169);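 further: 0% = growth of vehicle-treated yeast cultures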; details: S. cerevisiae wt2 strain growth inhibition, hits give high values
# Procedure, shortened: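 Treated yeast vs. vehicle-treated yeast: growth inhibition determined.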
# [13] = NCI Yeast Anticancer Drug Screen. Data for the mlh1 strain (AID 171);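 further: 0% = growth of vehicle-treated control cultures of the same strain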; details: S. cerevisiae mlh1 strain growth inhibition, hits give high values
# Procedure, shortened: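 A yeast strain with a defined genetic lesion serves as the test organism. Cultures receive compound or vehicle, and growth is measured.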
# [14] = NCI Yeast Anticancer Drug Screen. Data for the sgs1 strain (AID 173);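 further: 0% = growth of vehicle-only control cultures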; details: S. cerevisiae sgs1 mutant, hits give high values
# Procedure, shortened: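 A genetically defined yeast mutant is incubated with the test compound, and its growth is compared to that of the same strain given vehicle.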
# [15] = NCI Yeast Anticancer Drug Screen. Data for the mlh1 rad18 strain (AID 175); details: S. cerevisiae mlh1 rad18 strain growth inhibition, hits give high values
# Procedure, shortened: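 Steps: expose repair-defective yeast to compound; measure growth; express inhibition against vehicle-treated controls.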
# [16] = NCI Yeast Anticancer Drug Screen. Data for the rad18 strain (AID 177); details: S. cerevisiae rad18 mutant growth inhibition, hits give high values
# Procedure, shortened: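 Measured value is growth inhibition of a yeast strain bearing a DNA repair alteration, referenced to vehicle-treated cells.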
# [17] = at 5.0 µM (retest, dose inferred, filed as 0.5)
# [18] = at 50.0 µM (retest, dose inferred, filed as 5.0)
compound,measurement,setting,value
Fc1ccc(Nc2ccc3ccccc3c2)cc1,growth inhibition,[1]; at 1.2 µM,-1%
same,growth inhibition,[1]; at 3.7 µM,-2%
same,growth inhibition,[1]; at 11.0 µM,-3%
same,growth inhibition,[1]; at 33.0 µM,17%
same,growth inhibition,[1]; at 100.0 µM,78% (active)
same,growth inhibition,[2]; at 1.2 µM,-1%
same,growth inhibition,[2]; at 3.7 µM,0%
same,growth inhibition,[2]; at 11.0 µM,-2%
same,growth inhibition,[2]; at 33.0 µM,21%
same,growth inhibition,[2]; at 100.0 µM,41%
same,growth inhibition,[3]; at 1.2 µM,-3%
same,growth inhibition,[3]; at 3.7 µM,-3%
same,growth inhibition,[3]; at 11.0 µM,-1%
same,growth inhibition,[3]; at 33.0 µM,4%
same,growth inhibition,[3]; at 100.0 µM,7%
same,growth inhibition,[4]; at 1.2 µM,-2%
same,growth inhibition,[4]; at 3.7 µM,-1%
same,growth inhibition,[4]; at 11.0 µM,-2%
same,growth inhibition,[4]; at 33.0 µM,54%
same,growth inhibition,[4]; at 100.0 µM,94% (active)
same,growth inhibition,[5]; at 1.2 µM,-6%
same,growth inhibition,[5]; at 3.7 µM,-48%
same,growth inhibition,[5]; [17],-1%
same,growth inhibition,[5]; at 11.0 µM,8%
same,growth inhibition,[5]; at 33.0 µM,4%
same,growth inhibition,[5]; [18],64%
same,growth inhibition,[5]; at 50.0 µM,91% (active)
same,growth inhibition,[5]; at 100.0 µM,89% (active)
same,growth inhibition,[6]; at 1.2 µM,-1%
same,growth inhibition,[6]; at 3.7 µM,0%
same,growth inhibition,[6]; [17],-2%
same,growth inhibition,[6]; at 11.0 µM,-3%
same,growth inhibition,[6]; at 33.0 µM,25%
same,growth inhibition,[6]; [18],84% (active)
same,growth inhibition,[6]; at 50.0 µM,90.2% (active)
same,growth inhibition,[6]; at 100.0 µM,93% (active)
same,growth inhibition,[7]; at 1.2 µM,-1%
same,growth inhibition,[7]; at 3.7 µM,2%
same,growth inhibition,[7]; at 11.0 µM,2%
same,growth inhibition,[7]; at 33.0 µM,55%
same,growth inhibition,[7]; at 100.0 µM,97% (active)
same,growth inhibition,[8]; [17],-4%
same,growth inhibition,[8]; [18],86% (active)
same,growth inhibition,[8]; at 50.0 µM,91.2% (active)
same,growth inhibition,[9]; at 1.2 µM,2%
same,growth inhibition,[9]; at 3.7 µM,-2%
same,growth inhibition,[9]; at 11.0 µM,-1%
same,growth inhibition,[9]; at 33.0 µM,-11%
same,growth inhibition,[9]; at 100.0 µM,44%
same,growth inhibition,[10]; [17],-3%
same,growth inhibition,[10]; [18],67%
same,growth inhibition,[10]; at 50.0 µM,92.1% (active)
same,growth inhibition,[11]; at 1.2 µM,0%
same,growth inhibition,[11]; at 3.7 µM,-7%
same,growth inhibition,[11]; [17],0%
same,growth inhibition,[11]; at 11.0 µM,-6%
same,growth inhibition,[11]; at 33.0 µM,-9%
same,growth inhibition,[11]; [18],12%
same,growth inhibition,[11]; at 50.0 µM,92.8% (active)
same,growth inhibition,[11]; at 100.0 µM,88% (active)
same,growth inhibition,[12]; at 1.2 µM,-1%
same,growth inhibition,[12]; at 3.7 µM,8%
same,growth inhibition,[12]; at 11.0 µM,-1%
same,growth inhibition,[12]; at 33.0 µM,44%
same,growth inhibition,[12]; at 100.0 µM,91% (active)
same,growth inhibition,[13]; at 1.2 µM,0%
same,growth inhibition,[13]; at 3.7 µM,0%
same,growth inhibition,[13]; at 11.0 µM,-2%
same,growth inhibition,[13]; at 33.0 µM,44%
same,growth inhibition,[13]; at 100.0 µM,90% (active)
same,growth inhibition,[14]; at 1.2 µM,-2%
same,growth inhibition,[14]; at 3.7 µM,0%
same,growth inhibition,[14]; at 11.0 µM,2%
same,growth inhibition,[14]; at 33.0 µM,63%
same,growth inhibition,[14]; at 100.0 µM,95% (active)
same,growth inhibition,[15]; [17],-3%
same,growth inhibition,[15]; [18],69%
same,growth inhibition,[15]; at 50.0 µM,93.5% (active)
same,growth inhibition,[16]; at 1.2 µM,0%
same,growth inhibition,[16]; at 3.7 µM,1%
same,growth inhibition,[16]; at 11.0 µM,0%
same,growth inhibition,[16]; at 33.0 µM,-1%
same,growth inhibition,[16]; at 100.0 µM,91% (active)
Cc1cccc2c(Cl)c3cccc(C)c3nc12,growth inhibition,[1]; at 1.2 µM,1%
same,growth inhibition,[1]; at 3.7 µM,-1%
same,growth inhibition,[1]; at 11.0 µM,8%
same,growth inhibition,[1]; at 33.0 µM,42%
same,growth inhibition,[1]; at 100.0 µM,65%
same,growth inhibition,[2]; at 1.2 µM,-2%
same,growth inhibition,[2]; at 3.7 µM,-3%
same,growth inhibition,[2]; at 11.0 µM,-1%
same,growth inhibition,[2]; at 33.0 µM,-1%
same,growth inhibition,[2]; at 100.0 µM,2%
same,growth inhibition,[3]; at 1.2 µM,2%
same,growth inhibition,[3]; at 3.7 µM,5%
same,growth inhibition,[3]; at 11.0 µM,26%
same,growth inhibition,[3]; at 33.0 µM,64%
same,growth inhibition,[3]; at 100.0 µM,61%
same,growth inhibition,[4]; at 1.2 µM,-4%
same,growth inhibition,[4]; at 3.7 µM,1%
same,growth inhibition,[4]; at 11.0 µM,-7%
same,growth inhibition,[4]; at 33.0 µM,0%
same,growth inhibition,[4]; at 100.0 µM,-10%
same,growth inhibition,[5]; at 1.2 µM,1%
same,growth inhibition,[5]; at 3.7 µM,10%
same,growth inhibition,[5]; [17],13%
same,growth inhibition,[5]; at 11.0 µM,21%
same,growth inhibition,[5]; at 33.0 µM,44%
same,growth inhibition,[5]; [18],75% (active)
same,growth inhibition,[5]; at 50.0 µM,75% (active)
same,growth inhibition,[5]; at 100.0 µM,62%
same,growth inhibition,[6]; at 1.2 µM,-10%
same,growth inhibition,[6]; at 3.7 µM,-13%
same,growth inhibition,[6]; [17],7%
same,growth inhibition,[6]; at 11.0 µM,-10%
same,growth inhibition,[6]; at 33.0 µM,1%
same,growth inhibition,[6]; [18],25%
same,growth inhibition,[6]; at 50.0 µM,-15.9%
same,growth inhibition,[6]; at 100.0 µM,6%
same,growth inhibition,[7]; at 1.2 µM,-2%
same,growth inhibition,[7]; at 3.7 µM,11%
same,growth inhibition,[7]; at 11.0 µM,4%
same,growth inhibition,[7]; at 33.0 µM,13%
same,growth inhibition,[7]; at 100.0 µM,12%
same,growth inhibition,[8]; [17],-6%
same,growth inhibition,[8]; [18],58%
same,growth inhibition,[8]; at 50.0 µM,-15.8%
same,growth inhibition,[9]; at 1.2 µM,-5%
same,growth inhibition,[9]; at 3.7 µM,-5%
same,growth inhibition,[9]; at 11.0 µM,-7%
same,growth inhibition,[9]; at 33.0 µM,-7%
same,growth inhibition,[9]; at 100.0 µM,-3%
same,growth inhibition,[10]; [17],-33%
same,growth inhibition,[10]; [18],10%
same,growth inhibition,[10]; at 50.0 µM,1.65%
same,growth inhibition,[11]; at 1.2 µM,-8%
same,growth inhibition,[11]; at 3.7 µM,6%
same,growth inhibition,[11]; [17],0%
same,growth inhibition,[11]; at 11.0 µM,2%
same,growth inhibition,[11]; at 33.0 µM,1%
same,growth inhibition,[11]; [18],18%
same,growth inhibition,[11]; at 50.0 µM,-28.9%
same,growth inhibition,[11]; at 100.0 µM,-17%
same,growth inhibition,[12]; at 1.2 µM,-4%
same,growth inhibition,[12]; at 3.7 µM,-3%
same,growth inhibition,[12]; at 11.0 µM,-2%
same,growth inhibition,[12]; at 33.0 µM,3%
same,growth inhibition,[12]; at 100.0 µM,5%
same,growth inhibition,[13]; at 1.2 µM,-3%
same,growth inhibition,[13]; at 3.7 µM,-2%
same,growth inhibition,[13]; at 11.0 µM,3%
same,growth inhibition,[13]; at 33.0 µM,12%
same,growth inhibition,[13]; at 100.0 µM,12%
same,growth inhibition,[14]; at 1.2 µM,-3%
same,growth inhibition,[14]; at 3.7 µM,-5%
same,growth inhibition,[14]; at 11.0 µM,-4%
same,growth inhibition,[14]; at 33.0 µM,2%
same,growth inhibition,[14]; at 100.0 µM,2%
same,growth inhibition,[15]; [17],-16%
same,growth inhibition,[15]; [18],49%
same,growth inhibition,[15]; at 50.0 µM,10.1%
same,growth inhibition,[16]; at 1.2 µM,-3%
same,growth inhibition,[16]; at 3.7 µM,-3%
same,growth inhibition,[16]; at 11.0 µM,-1%
same,growth inhibition,[16]; at 33.0 µM,6%
same,growth inhibition,[16]; at 100.0 µM,14%
